Laboratory results as given in article PMC5540273 (PLoS ONE, 2017).

Experiments:
Details in all cases: concentration: 1 μM, replicates: in singlicate; n = 1
[1] = system: PIKFYVE
[2] = system: PIM1
[3] = system: PIM2
[4] = system: PIM3
[5] = system: PIP5K1A
[6] = system: PIP5K1C
[7] = system: PIP5K2B
[8] = system: T1, PIP5K2C
T1 construct: gene PIP4K2C

[9] = system: T2, PKAC-alpha
T2 construct: gene PRKACA

[10] = system: T3, PKAC-beta
T3 construct: gene PRKACB

[11] = system: PKMYT1
[12] = system: PKN1
[13] = system: PKN2
[14] = system: PLK1
[15] = system: PLK2
[16] = system: PLK3
[17] = system: PLK4
[18] = system: PRKCD
[19] = system: PRKCE
[20] = system: PRKCH
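Further: KINOMEscan kinase panel screen.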

O=c1cc(N2CCOCC2)nc2n(Cc3cccc4ccccc34)ccn12 [GSK2333389]
%Inh [1]: 0% | %Inh [2]: 0% | %Inh [3]: 0% | %Inh [4]: 0% | %Inh [5]: 0% | %Inh [6]: 0% | %Inh [7]: 40% | %Inh [8]: 0% | %Inh [9]: 0% | %Inh [10]: 8% | %Inh [11]: 4% | %Inh [12]: 15% | %Inh [13]: 0% | %Inh [14]: 0% | %Inh [15]: 0% | %Inh [16]: 0% | %Inh [17]: 0% | %Inh [18]: 0% | %Inh [19]: 0% | %Inh [20]: 0%

Nc1nc(-c2ccc3c(N)n[nH]c3c2)cc(N2CCCC2)n1 [GSK2227430]
%Inh [1]: 0% | %Inh [2]: 20% | %Inh [3]: 0% | %Inh [4]: 0% | %Inh [5]: 0% | %Inh [6]: 26% | %Inh [7]: 0% | %Inh [8]: 0% | %Inh [9]: 0% | %Inh [10]: 0% | %Inh [11]: 0% | %Inh [12]: 10% | %Inh [13]: 0% | %Inh [14]: 0% | %Inh [15]: 0% | %Inh [16]: 0% | %Inh [17]: 0% | %Inh [18]: 0% | %Inh [19]: 0% | %Inh [20]: 5%

COc1ccc(CNC(=O)NC2CCN(c3ccnc(Nc4ccc(OC)cc4)n3)C2)cc1 (centres unmarked) [GSK1379727]
%Inh [1]: 29% | %Inh [2]: 0% | %Inh [3]: 0% | %Inh [4]: 0% | %Inh [5]: 0% | %Inh [6]: 57% | %Inh [7]: 4% | %Inh [8]: 33% | %Inh [9]: 0% | %Inh [10]: 0% | %Inh [11]: 2% | %Inh [12]: 0% | %Inh [13]: 0% | %Inh [14]: 0% | %Inh [15]: 0% | %Inh [16]: 0% | %Inh [17]: 0% | %Inh [18]: 0% | %Inh [19]: 15% | %Inh [20]: 17%

Fc1ccc(-c2nn3c(OCC(F)(F)F)cccc3c2-c2ccncc2)cc1 [GW514784]
%Inh [1]: 51% | %Inh [2]: 0% | %Inh [3]: 0% | %Inh [4]: 0% | %Inh [5]: 50% | %Inh [6]: 69% | %Inh [7]: 18% | %Inh [8]: 32% | %Inh [9]: 6% | %Inh [10]: 32% | %Inh [11]: 0% | %Inh [12]: 0% | %Inh [13]: 0% | %Inh [14]: 0% | %Inh [15]: 0% | %Inh [16]: 0% | %Inh [17]: 0% | %Inh [18]: 0% | %Inh [19]: 14% | %Inh [20]: 13%

COc1cc(Nc2nccc(N3CCC(NC(=O)c4cccc(NC(C)=O)c4)C3)n2)cc(OC)c1OC (centres unmarked) [GSK1379754]
%Inh [1]: 0% | %Inh [2]: 0% | %Inh [3]: 0% | %Inh [4]: 0% | %Inh [5]: 0% | %Inh [6]: 45% | %Inh [7]: 18% | %Inh [8]: 92.4% | %Inh [9]: 3% | %Inh [10]: 11% | %Inh [11]: 0% | %Inh [12]: 0% | %Inh [13]: 0% | %Inh [14]: 0% | %Inh [15]: 0% | %Inh [16]: 3% | %Inh [17]: 75% | %Inh [18]: 8% | %Inh [19]: 0% | %Inh [20]: 2%

[2H]C([2H])(c1cccc(C(F)(F)F)c1C)n1ccn2c(=O)nc(N3CCOCC3)cc12 [GSK2336394]
%Inh [1]: 0% | %Inh [2]: 0% | %Inh [3]: 0% | %Inh [4]: 0% | %Inh [5]: 0% | %Inh [6]: 31% | %Inh [7]: 4% | %Inh [8]: 0% | %Inh [9]: 0% | %Inh [10]: 12% | %Inh [11]: 0% | %Inh [12]: 39% | %Inh [13]: 0% | %Inh [14]: 0% | %Inh [15]: 0% | %Inh [16]: 0% | %Inh [17]: 0% | %Inh [18]: 6% | %Inh [19]: 2% | %Inh [20]: 0%

CN(C1=C(c2ccccc2)C(=O)NC1=O)c1ccccc1 [SB-334860]
%Inh [1]: 10% | %Inh [2]: 19% | %Inh [3]: 0% | %Inh [4]: 0% | %Inh [5]: 8% | %Inh [6]: 37% | %Inh [7]: 7% | %Inh [8]: 10% | %Inh [9]: 4% | %Inh [10]: 0% | %Inh [11]: 8% | %Inh [12]: 20% | %Inh [13]: 0% | %Inh [14]: 3% | %Inh [15]: 2% | %Inh [16]: 0% | %Inh [17]: 21% | %Inh [18]: 0% | %Inh [19]: 22% | %Inh [20]: 6%

NS(=O)(=O)c1cccc(-c2ccc3nccc(-c4cccc(S(N)(=O)=O)c4)c3c2)c1 [GW867253]
%Inh [1]: 21% | %Inh [2]: 3% | %Inh [3]: 0% | %Inh [4]: 9% | %Inh [5]: 21% | %Inh [6]: 0% | %Inh [7]: 0% | %Inh [8]: 41% | %Inh [9]: 0% | %Inh [10]: 0% | %Inh [11]: 3% | %Inh [12]: 0% | %Inh [13]: 11% | %Inh [14]: 24% | %Inh [15]: 19% | %Inh [16]: 30% | %Inh [17]: 14% | %Inh [18]: 23% | %Inh [19]: 18% | %Inh [20]: 0%

CC(=O)Nc1ccc(COc2ccc(Nc3ccnc4cc(-c5ccccn5)ccc34)cc2)cc1.Cl [GW440148]
%Inh [1]: 2% | %Inh [2]: 17% | %Inh [3]: 0% | %Inh [4]: 0% | %Inh [5]: 0% | %Inh [6]: 44% | %Inh [7]: 0% | %Inh [8]: 23% | %Inh [9]: 0% | %Inh [10]: 0% | %Inh [11]: 0% | %Inh [12]: 32% | %Inh [13]: 0% | %Inh [14]: 0% | %Inh [15]: 0% | %Inh [16]: 0% | %Inh [17]: 0% | %Inh [18]: 0% | %Inh [19]: 0% | %Inh [20]: 0%

N#Cc1c(N2CCOCC2)sc(-c2ccn[nH]2)c1-c1ccc(Cl)cc1
%Inh [1]: 44% | %Inh [2]: 18% | %Inh [3]: 0% | %Inh [4]: 16% | %Inh [5]: 0% | %Inh [6]: 0% | %Inh [7]: 7% | %Inh [8]: 0% | %Inh [9]: 0% | %Inh [10]: 0% | %Inh [11]: 10% | %Inh [12]: 17% | %Inh [13]: 0% | %Inh [14]: 24% | %Inh [15]: 20% | %Inh [16]: 15% | %Inh [17]: 19% | %Inh [18]: 0% | %Inh [19]: 0% | %Inh [20]: 2%
